Measured values taken from PubChem BioAssay AID686996 (Broad Institute, 2013).
Hit rate of the full screen: of about 350,000 compounds, about 1,900 (0.54%) were called active. The sample holds actives, similar compounds and a random draw of the others, so the mix is not that of the screen.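 How the source made its calls: active means mean inhibition across replicates at least about 35%, with every replicate also reaching that limit (limit read from the data); inconclusive means only one of the two criteria met; inactive means neither criterion met.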

Target: Caspase-6 (Homo sapiens) (UniProt P55212)
Experiment: human caspase-6 inhibitors, primary screen, biochemical, VEID-R110 fluorescence, single point, set 2 (AID 686996);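 further: 0% = median of neutral control wells and 100% = no fluorescence left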
Details: purified caspase-6, Z-VEID-R110 cleavage fluorescence; at 12.5 µM; active compounds read high

Sequence of Caspase-6 (Homo sapiens) (P55212 24-179 limits assumed): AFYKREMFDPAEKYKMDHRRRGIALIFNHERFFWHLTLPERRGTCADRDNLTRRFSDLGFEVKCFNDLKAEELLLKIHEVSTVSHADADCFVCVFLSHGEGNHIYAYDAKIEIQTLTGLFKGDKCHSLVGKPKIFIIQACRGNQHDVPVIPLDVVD
Sequence of Caspase-6 (Homo sapiens) (P55212 194-293 limits assumed): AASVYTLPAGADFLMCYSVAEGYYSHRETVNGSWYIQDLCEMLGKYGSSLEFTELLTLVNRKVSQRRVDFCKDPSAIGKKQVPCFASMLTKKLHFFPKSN

inhibition, inactive:
COc1ccc(NC(=O)N(C)C[C@H]2OCCCC[C@H](C)Oc3ccc(NS(C)(=O)=O)cc3C(=O)N([C@H](C)CO)C[C@@H]2C)cc1 -0.91%
COc1ccc(S(=O)(=O)Nc2cccc3c2O[C@H](CN(C)Cc2ccc4c(c2)OCO4)[C@H](C)CN([C@@H](C)CO)C3=O)cc1 0.634%
Cc1c(C(=O)Nc2ccccc2)sc2nc3n(c(=O)c12)CCCCC3 14.7%
O=C(Nc1ccc(F)cc1)N[C@@H]1CC[C@H](CC(=O)N2CCCCC2)O[C@H]1CO 1.55%
COc1ccc(C(=O)COC(=O)c2ccc([N+](=O)[O-])s2)cc1OC 0.899%
O=S(=O)(c1ccccc1)N1[C@H](CO)[C@@H]2c3ccccc3NC[C@@H]21 -2.35%
CC(C(=O)NC1CCS(=O)(=O)C1)N1C(=O)/C(=C/c2ccc(Cl)cc2)SC1=S (centres undefined) 4.77%
O=C(NCC[C@H]1CC[C@H](NS(=O)(=O)c2cccc(F)c2)[C@H](CO)O1)C1CCCCC1 -1.12%
CN(C)CCCNC(=O)C[C@H]1CC[C@H]2[C@@H](COC[C@H](O)CN2C(=O)c2ccncc2)O1 0.773%
C[C@@H]1CCCCO[C@H](CN(C)S(=O)(=O)c2ccc(Cl)cc2)[C@H](C)CN([C@H](C)CO)C(=O)c2cc(NC(=O)NC3CCCCC3)ccc2O1 -2.73%
C[C@H](O)C#Cc1ccc2c(c1)O[C@H](CN(C)Cc1cccnc1)[C@H](C)CN([C@H](C)CO)S2(=O)=O -2.82%
C[C@@H]1CCCCO[C@H](CN(C)S(=O)(=O)c2cccs2)[C@@H](C)CN([C@@H](C)CO)C(=O)c2cc(NC(=O)Nc3ccc4c(c3)OCO4)ccc2O1 0.247%
O=C(C[C@@H]1CC[C@H]2[C@@H](COC[C@H](O)CN2C(=O)Nc2ccccc2)O1)NCc1ccccc1F -1.64%
Cc1ccc(S(=O)(=O)Nc2ccc3c(c2)C(=O)N(C)[C@H]2CC[C@H](CC(=O)O)O[C@H]2CO3)cc1 0.009%
C[C@@H]1CN([C@H](C)CO)C(=O)c2cc(NC(=O)Cc3ccccc3)ccc2O[C@@H](C)CCCCO[C@H]1CN(C)C(=O)Cc1ccccc1 1%
COc1cc(C(=O)NCC(c2ccco2)N2CCCC2)ccc1OCc1ccccc1 (centres undefined) -1.23%
Cc1nc2ccccc2c(=O)n1-c1ccc(F)c(NC(=O)c2cccs2)c1 -0.817%
COc1ccc(S(=O)(=O)Nc2ccc3cn[nH]c3c2)cc1[N+](=O)[O-] 9.88%
C[C@@H]1CCCCO[C@@H](CN(C)C(=O)Nc2ccc(C(F)(F)F)cc2)[C@H](C)CN([C@H](C)CO)C(=O)c2cc(NC(=O)c3ccccc3)ccc2O1 -0.72%
CC(C)NC(=O)N(C)C[C@H]1Oc2ccc(NS(C)(=O)=O)cc2CC(=O)N([C@@H](C)CO)C[C@H]1C -2.92%
COCC#Cc1cnc2c(c1)C(=O)N([C@H](C)CO)C[C@H](C)[C@H](CN(C)C(=O)Nc1ccccc1OC)O2 0.658%
Cc1cccc(NC(=S)NCc2ccc3[nH]c4c(c3c2)CCCC4)c1 -0.948%
CCN1CCN(C(=O)C2CCN(S(=O)(=O)c3cc(Cl)ccc3Cl)CC2)CC1 -3.59%
CCS(=O)(=O)N1CC2(CN(Cc3cc(F)ccc3F)[C@@H](CO)c3c2c2ccc(OC)cc2n3C)C1 -1.32%
Cc1noc(C)c1NC(=O)Nc1ccc2c(c1)C(=O)N([C@H](C)CO)C[C@@H](C)[C@@H](CN(C)Cc1ccccc1)O2 -0.453%
C[C@@H]1CN([C@H](C)CO)C(=O)c2cc(-c3cccc(C(=O)N(C)C)c3)cnc2O[C@H]1CN(C)S(=O)(=O)c1ccc(F)cc1 1.95%
CN(CCOc1ccccc1)C(=O)c1cc(-c2ccco2)nc2ccccc12 4.78%
COc1ccc(C(=O)N2C[C@@H]3[C@H](c4ccccc42)[C@H](CO)N3Cc2ccc3c(c2)OCO3)cc1 -0.922%
O=C(NC(=O)N1CCOCC1)c1ccccc1 -0.559%
COc1ccccc1CCNC(=O)C1CCN(C(=O)/C=C/c2ccccc2)CC1 -1.88%
COc1cc(/C=C/C(=O)OCC(=O)NC(=O)NCc2ccccc2)ccc1OCC#N 0.201%
CO[C@@H]1CN(C)C(=O)c2ccc(NS(=O)(=O)c3cccc(C)c3)cc2OC[C@@H](C)NC[C@H]1C -0.731%
COc1ccc(NS(=O)(=O)c2ccc(Oc3c(C#N)cccc3C#N)cc2)cc1 -1.42%
COc1ccc(S(=O)(=O)Nc2ccc3c(c2)CC(=O)N([C@@H](C)CO)C[C@@H](C)[C@@H](CN(C)Cc2ccc(C(=O)Nc4ccccc4N)cc2)O3)cc1 -1.35%
CC(C)NC(=O)Nc1ccc2c(c1)C(=O)N([C@@H](C)CO)C[C@H](C)[C@H](CN(C)C(=O)NC1CCCCC1)OCCCC[C@@H](C)O2 1.72%
C[C@H](NC(=O)C[C@@H]1C[C@@H]2c3cc(NC(=O)Nc4ccc(C(F)(F)F)cc4)ccc3O[C@@H]2[C@H](CO)O1)c1ccccc1 -2.54%
CCOc1ccc(OCC)c(NC(=O)CCS(=O)(=O)c2ccc(C)cc2)c1 0.288%

inhibition, active:
NC1=CC(=O)C(=O)c2cccnc21 93.8%
CCN(CC)CCCC(C)n1c2nc(=O)[nH]c(=O)c-2nc2cc(Cl)ccc21 (centres undefined) 81.9%
O=C(NNC(=O)c1ccccc1O)c1ccccc1O 73.9%
O=S(=O)(Nc1ccccc1Cl)c1cccc2nsnc12 51.3%
CNS(=O)(=O)c1cccc(C(=O)OCC(=O)N2c3ccccc3NC(=O)C2(C)C)c1 35.9%
Cc1ccc(S(=O)(=O)N2CCN(C(=O)COC(=O)CNC(=O)c3ccc(C(C)(C)C)cc3)CC2)c(C)c1 53.3%
COc1ccc(Cl)cc1NC(=O)CCS(=O)(=O)c1ccc(Br)cc1 87.9%
CC(C)(C)S(=O)N1Cc2cc(C(=O)O)nc(-c3cccc(-c4cc5ccccc5o4)c3)c2[C@@H]1CCO (some centres undefined) 37.1%
COc1ccc(S(=O)(=O)/N=C2\C=C(NS(=O)(=O)c3ccccc3)C(=O)c3ccccc32)cc1 55.8%
O=C(COC(=O)c1ccccc1O)NCc1ccco1 38.4%
CN(C)[C@@H]1C(=O)C(C(N)=O)=C(O)[C@@]2(O)C(=O)C3=C(O)c4c(O)ccc(Cl)c4[C@@H](O)[C@H]3C[C@@H]12 49.5%
N#Cc1c(N2CCCCC2)nc(N)c2c(N)nc(SCC(=O)O)cc12 43.3%
